BRCA1 expr up: BRCA1 expression activation | 380,000 compounds, 1.1% hits | Potency, µM (series often up to 46.1 µM), inactives show top-dose activation, hits mostly activators | MCF7-BRCA1-FFLuc reporter, luminescence, 48 h; response scale: scaled: vehicle 0%, 10 µM genistein 100%; further: nearly all actives have a fitted effect of over 80% in size
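Reporter cells (MCF7, BRCA1 promoter-firefly luciferase) received library compounds across a concentration series for 48 h. End-point luminescence was measured and concentration-effect curves derived after normalization.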
PLK1 PBD block: inhibitors of human PLK1 polo-box domain binding; 360,000 compounds, 2.8% hits; P53350; Potency, µM, for the others: max response, negative = inhibition, most hits filed as inhibitors; Plk1 PBD binding of FITC phosphopeptide, fluorescence polarization; further: series mostly up to about 57 µM; on the % scale 0 is the no-effect control and ±100 the full control effect; nearly all actives have a fitted effect of over 65% in size
VDR inh: vitamin D3 receptor (human) inhibition; AID 504847; 400,000 compounds, 0.93% hits; P11473; Potency, µM, for inactives: max response, negative = inhibition, most hits filed as inhibitors; VDR-SRC2-3 peptide fluorescence polarization, 2 h; further: on the % scale 0 is the no-effect control and ±100 the full control effect
Target sequence (P11473 whole entry, looked up): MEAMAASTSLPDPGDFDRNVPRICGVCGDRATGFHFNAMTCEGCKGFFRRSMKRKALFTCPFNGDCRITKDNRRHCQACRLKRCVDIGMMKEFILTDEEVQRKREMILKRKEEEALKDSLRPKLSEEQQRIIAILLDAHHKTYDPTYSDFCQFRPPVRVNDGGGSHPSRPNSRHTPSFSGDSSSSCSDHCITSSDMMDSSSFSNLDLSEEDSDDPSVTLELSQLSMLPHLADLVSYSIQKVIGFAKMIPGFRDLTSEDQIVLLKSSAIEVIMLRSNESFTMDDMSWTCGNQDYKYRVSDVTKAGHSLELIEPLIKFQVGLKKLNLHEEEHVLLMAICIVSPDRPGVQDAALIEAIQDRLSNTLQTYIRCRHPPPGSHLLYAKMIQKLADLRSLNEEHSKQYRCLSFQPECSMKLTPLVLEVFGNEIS
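VDR–SRC2-3 interaction, FP format. Cmpds 23 nl via pintool, brief spin, 2 h ambient incubation.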
Tb PFK inh: T. brucei PFK enzyme inhibition; O15648; T. brucei PFK, ADP-Glo luminescence; Potency, µM (series often up to 57.5 µM), without a hit: at the top dose activity, negative = inhibition, hits mostly inhibitors; 330,000 compounds, 0.17% hits; AID 485367;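 further: 0% = uninhibited 1x PFK enzyme wells and -100% = no-enzyme wells; nearly all actives have a fitted effect of over 60% in size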
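1.25 nM PFK with 0.5 mM F6P and 0.1 mM ATP in 0.1 M TEA pH 8.0, 5 mM MgCl2, incubated 45 min at room temperature; ADP measured by ADP-Glo luminescence; compounds titrated up to 57 uM.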
* hit, by the source's call; ? = inconclusive; nt = no result given; ! = not confirmed by another sample. This is a sample that favours compounds with a hit; in the whole collection about 3.9% have one here. The call rests on the fitted dose curve; in most records, active means well fitted curve in the direction sought with a large enough effect; inconclusive means small, poorly fitted or top-dose-only effect, or another doubt; inactive means no such curve, though single readings can be large; an effect the other way counts as inactive or inconclusive. Potency means the concentration at half of the fitted maximal effect.

SMILES	BRCA1 expr up	PLK1 PBD block	VDR inh	Tb PFK inh
CCc1ccc(Nc2n[n+](C)c(-c3ccncc3)s2)cc1	-9.7%	?	79.4µM*	3.0%
O=C(NC1CCCCC1)n1c(=O)oc2ccc(Cl)cc21	40.1%	5.97µM*	-0.4%	0.1%
CCS(=O)(=O)N1CC(=O)N(c2cccc(C)c2C)C(C)(C(=O)NC2CCCCCC2)C1 (centres undefined)	nt	nt	19.4%	nt
Cc1nn(CC(=O)N2CCN(c3cccc(Cl)c3)CC2)c(=O)c2c1sc1ccccc12	nt	nt	17.1%	nt
Cc1ccc(NC(=O)c2cc(N3C(=O)C=CC3=O)ccc2Cl)cc1C	-21.0%	5.32µM*	35.5µM*	-14.0%
CN(C)c1ccc(/C=C/c2ccccn2)cc1	-41.3%	nt	nt	nt
O=C(Cc1ccc(Br)cc1)NO	0.0%	nt	nt	nt
CC(=O)NCc1ccc(C(=O)CCl)cc1	-17.3%	4.23µM*	-2.9%	-4.1%
O=C(CN1C(=O)C2CCCCC2C1=O)Nc1nc(-c2ccccn2)cs1 (centres undefined)	-47.9%	23.8µM*	-7.9%	-7.4%
O=C(Cc1ccc(Cl)cc1)NCC(=O)N1CCC2(CC1)NCCc1[nH]cnc12	6.8%	6.9%	nt	nt
CCOC(=O)c1ccc(N2Cc3ccccc3C2=NC(=O)c2cccs2)cc1	10µM*	-7.8%	-6.3%	-0.9%
CC(=O)Nc1cccc(C(=O)N/N=C/c2cccnc2)c1	-1.2%	23.8µM*	-5.6%	-4.5%
COc1ccccc1C(=O)NNC(=O)C(=O)Nc1ccc(C)c(Cl)c1	-11.3%	29.9µM*	-22.1%	22.7%
COc1ccccc1N1C(=O)CC(Sc2nc(C)cc(C)n2)C1=O (centres undefined)	-5.7%	-7.3%	7.0%	22.4%
O=C(Nc1cccc2nsnc12)c1cccs1	7.08µM*!	-4.9%	-17.0%	-1.3%
Cc1cccc(NC(=O)NNS(=O)(=O)c2ccc(F)cc2)c1	-18.7%	-3.5%	-2.6%	-3.6%
Cc1ccc(/C=N/NC(=O)Cn2nc(C)c([N+](=O)[O-])c2C)o1	-20.2%	-4.2%	19.8%	5.4%
Cc1ccc(NC(=S)c2ccc3ccccc3n2)c(C)c1	48.2%	13.4µM*	79.4µM*	-28.0%
O=C(Nc1ccnc(=O)[nH]1)c1sc2ccccc2c1Cl	5.62µM*	26.7µM*	-15.5%	-2.3%
Cc1cnc(C=NNC(N)=S)c2cccc(N)c12	-96.7%	23.8µM*	?	nt
NC(=S)NNC(=O)Nc1ccc(Cl)c(Cl)c1	8.1%	-16.2%	?	16.9µM*
COc1ccc(C(=O)Nc2ccc(-c3n[nH]c(=S)o3)cc2)cc1OC	-17.4%	11.9µM*	?	17.5%
C=C(C(=O)OCC)C(=O)c1ccccc1	nt	nt	-0.2%	nt
CC1(C(=O)Nc2ccc(F)cc2F)CCN1C(=O)Cc1ccccc1 (centres undefined)	1.0%	-8.9%	nt	nt
COc1ccc(Oc2ncc3nc(C)c(=O)n(C4CC4)c3n2)cc1	nt	nt	-5.7%	nt
SMILES	BRCA1 expr up	PLK1 PBD block	VDR inh	Tb PFK inh
COc1ccc(NC(=S)NNc2ccc(S(=O)(=O)Nc3ccccc3C(=O)O)cc2[N+](=O)[O-])cc1	-36.4%	8.44µM*	-2.7%	?
COc1cc(C/C=C/c2ccccc2)c(OC)cc1O	nt	nt	50.1µM*	nt
Cc1ccc(CSc2nnc(-c3cccnc3)o2)cc1	45.9%	-8.9%	3.5%	4.5%
COC(=O)c1ccc(-n2c(C)cc(C(=O)COC(=O)C3=COCCO3)c2C)cc1	0.9%	3.0%	14.1%	-0.9%
COc1ccc(C(=O)N/N=C/C(C)c2ccccc2)cc1OC (centres undefined)	-8.6%	-1.6%	5.0%	-1.9%
Cc1cc2nc(NC(=O)C3(C)CCN3C(=O)C(C)C)[nH]c2cc1C (centres undefined)	3.8%	-10.0%	nt	nt
CCc1ccc(CNc2ccc3c(c2)ncn3CC)cc1	6.31µM*	-2.0%	8.1%	-16.3%
N#C/C(=C\c1ccccc1)C(=O)N(c1ccccn1)C1CCCCC1	-29.1%	-13.1%	25.1µM*	3.4%
CCn1c2ccccc2c2nnc(N3CCN(c4ccc(OC)cc4)CC3)nc21	nt	nt	5.1%	nt
CCCC1(C)C(C#N)C(=O)NC(=O)C1C#N (centres undefined)	6.4%	3.3%	0.0%	nt
COC(=O)c1ccccc1NS(=O)(=O)c1ccc(O)c(C(=O)O)c1	8.4%	-1.5%	-5.1%	37.9µM*
Cc1ccc(Nc2ncccc2C(N)=O)cc1[N+](=O)[O-]	5.62µM*	?	-10.5%	-0.3%
CCOc1cc(-c2ccc(OC(=O)c3ccc(C)cc3)c(OC)c2)cc(=O)c2c(C)oc(C)c12	nt	nt	3.9%	nt
CC[C@H]1OC(=O)[C@H](C)[C@@H](O[C@H]2C[C@@](C)(OC)[C@@H](O)[C@H](C)O2)[C@H](C)[C@@H](O[C@@H]2O[C@H](C)C[C@H](N(C)C)[C@H]2O)[C@](C)(O)C[C@@H](C)C(=O)[C@H](C)[C@@H](O)[C@]1(C)O	0.0%	21.2µM*	-2.3%	0.3%
O=S(=O)(N/N=C1/CC(c2ccccc2)Oc2ccccc21)c1ccccc1 (centres undefined)	-37.8%	-4.8%	-2.5%	nt
Cc1ccc(NC(=O)CSc2nc3ccccc3n2CC(=O)N(C)C2CCCCC2)cc1C	nt	nt	8.5%	nt
CCNc1nc(NCC)n2c(SCC(=O)Nc3ccc(F)cc3)nnc2n1	-7.2%	-13.2%	-7.6%	?
Cc1ccnc(SCC(=O)c2cccs2)n1	2.51µM*	-19.2%	6.3%	-5.9%
CS(=O)(=O)Nc1nnc(C2CCCC2)s1	-20.0%	18.9µM*	1.0%	-0.6%
O=C(CC1SC(=O)N(c2ccccc2)C1=O)Nc1cccc2ccccc12 (centres undefined)	0.0%	10.6µM*	44.7µM*	1.9%
Cc1cc2c(cc1C)N[C@]1(C[C@H]3CCCC(=O)N4CC[C@@H](C1)[C@@H]34)C(=NC(C)(C)CC(C)(C)C)N2	-35.3%	9.8%	-11.4%	nt
O=C(CSc1ccccc1)Nc1ccc(-c2nc3ccccc3[nH]2)cc1	?	-1.7%	-1.2%	0.0%
O=C(NCc1ccco1)C1CCN(C(=O)c2ccc([N+](=O)[O-])cc2)CC1	-4.5%	-7.6%	-11.8%	0.8%
CCOC(=O)C1C(C(=O)OC)=C(c2ccc(F)cc2)c2ccc(OC)cc2N1S(=O)(=O)C(F)(F)F (centres undefined)	nt	nt	3.0%	nt
CCC(=O)NC(c1ccc(Cl)cc1Cl)c1ccc2cccnc2c1O (centres undefined)	-65.3%	3.1%	27.5%	-0.4%
Cc1cccc(COc2ncnc3nc[nH]c23)c1	10µM*	-2.7%	10.9%	-1.2%
Cc1cccc2sc(NNC(=O)c3cc(=O)c4ccccc4o3)nc12	0.0%	?	?	-14.0%
C=CCOc1ccc(C(c2c(O)nc(SC)[nH]c2=O)c2c(O)nc(SC)[nH]c2=O)cc1	1.6%	11.9µM*	22.4µM*	nt
C/C=C\C[C@@H](C)[C@@H](O)[C@H]1C(=O)N[C@@H](CC)C(=O)N(C)CC(=O)N(C)[C@@H](CC(C)C)C(=O)N[C@@H](C(C)C)C(=O)N(C)[C@@H](CC(C)C)C(=O)N[C@@H](C)C(=O)N[C@H](C)C(=O)N(C)[C@@H](CC(C)C)C(=O)N(C)[C@@H](CC(C)C)C(=O)N(C)[C@@H](C(C)C)C(=O)N1C	nt	nt	0.3%	nt
